Compound activity (PubChem)
hcDAF-12 act: H. contortus DAF-12 activation, primary screen; hit rate 1.4% among 370,000; HEK293 hcDAF-12 lit1-tk-luc reporter, luminescence; 0% DMSO, 100% Δ7-dafachronic acid; AID 652067; activation, % at 6.8 µM;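 active means activation above the mean of all tested compounds plus 3 SD, cut at about 5.5% in these data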
DAX1 inh-1: inhibits human nuclear receptor DAX1. P51843. inhibition, % at 6.75 µM. HEK293 Gal4-DAX1 luciferase reporter, luminescence. hit rate 0.99% among 340,000;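 active means inhibition above the mean over all tested compounds plus 3 SD, cut at about 4.2% in these data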;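 further: inhibition shows as a rise in luminescence from relieved DAX1 repression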
Target sequence (P51843 207-470 limits assumed): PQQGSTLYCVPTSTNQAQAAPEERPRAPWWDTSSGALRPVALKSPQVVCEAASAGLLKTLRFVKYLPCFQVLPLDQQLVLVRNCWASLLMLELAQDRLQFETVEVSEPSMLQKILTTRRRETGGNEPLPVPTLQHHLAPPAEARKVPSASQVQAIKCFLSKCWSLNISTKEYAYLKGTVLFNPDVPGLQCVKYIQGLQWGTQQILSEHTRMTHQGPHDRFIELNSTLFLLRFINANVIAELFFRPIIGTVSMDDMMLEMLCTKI
ssDAF-12 act: activators of S. stercoralis DAF-12 nuclear receptor. HEK293 ssDAF-12/GRIP1 lit1-tk-luc reporter, luminescence; % of 3 µM dafachronic acid response. activation, % at 6.8 µM. hit rate 1% among 370,000;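 active means activation above the mean over all tested compounds plus 3 SD, cut at about 0.9% in these data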
DAX1 inh-2: DAX1 (NR0B1) inhibition, primary screen | HEK293T StAR-luciferase reporter, SF-1/DAX-1 repression relief | inhibition, % at 6.8 µM | hit rate 1.1% among 370,000 | AID 652010;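 active means inhibition above the mean over all tested compounds plus 3 SD, cut at about 3.6% in these data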;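 further: higher inhibition means more luminescence from relief of DAX-1 repression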
hgDAF-12 ag: agonists of H. glycines DAF-12 nuclear receptor; HEK293 GAL4-hgDAF12 UAS-luciferase reporter, agonist luminescence; normalized to butyrate control; activation, % at 6.8 µM; hit rate 1.8% among 370,000; AID 687014;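 active means activation above a cutoff set at the mean of all screened compounds plus 3 SD, cut at about 10% in these data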
PolyA inh: inhibitors of polyadenylation in S. cerevisiae; activity score, % at 12 µM; hit rate 0.02% among 300,000; S. cerevisiae SKY197-pL101 polyadenylation reporter, beta-gal luminescence; efflux-impaired pdr1/pdr3 knockout yeast; score 100 = 6 SD above DMSO;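 active means lowest replicate activity score at least 50, where 100 means six control SD above control mean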;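 further: yeast exposed to compound for 9 h at 30 °C; higher score means more reporter readthrough which indicates perturbed polyadenylation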
DAX1 conf: NR0B1 (human) inhibition, confirmation | shares compounds with DAX1 inh-2 | HEK293T StAR-promoter luciferase reporter, SF-1/DAX-1 repression | inhibition, % at 6.8 µM | hit rate 87% among 2,400 | AID 652134;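 active means inhibition above the average of every tested compound plus 3 SD, cut at about 3.8% in these data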;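 further: active compounds raise luminescence by relieving repression of the StAR reporter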
Target sequence (P51843 whole entry, looked up): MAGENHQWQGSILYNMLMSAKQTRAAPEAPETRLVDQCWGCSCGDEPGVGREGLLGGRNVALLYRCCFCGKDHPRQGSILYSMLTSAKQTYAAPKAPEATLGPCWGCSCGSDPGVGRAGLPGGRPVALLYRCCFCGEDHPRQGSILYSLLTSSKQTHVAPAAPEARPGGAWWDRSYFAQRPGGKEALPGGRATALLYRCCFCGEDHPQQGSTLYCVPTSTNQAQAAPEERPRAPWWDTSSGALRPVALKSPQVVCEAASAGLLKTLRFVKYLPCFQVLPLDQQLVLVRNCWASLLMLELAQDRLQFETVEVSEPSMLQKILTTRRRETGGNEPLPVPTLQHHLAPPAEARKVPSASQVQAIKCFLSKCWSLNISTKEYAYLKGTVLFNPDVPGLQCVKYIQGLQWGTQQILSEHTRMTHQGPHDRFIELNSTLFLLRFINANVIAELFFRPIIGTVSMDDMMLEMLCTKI
SF1 mutant ctr: nonselective inhibitor or artifact in SF-1 mutant DAX1 counter-screen; HEK293 StAR-luciferase, SF-1 AF2 mutant, luminescence; shares compounds with DAX1 inh-2; hit rate 78% among 2,400; inhibition, % at 6.8 µM; AID 652136;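 active means inhibition above the mean of all tested compounds plus 3 SD, cut at about 3% in these data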
LXR ag: activates human LXR-beta, counter-screen for hcDAF-12 agonists; activation, % at 6.8 µM; shares compounds with hcDAF-12 act; HEK293 Gal4-LXR tk-luc reporter, luminescence, 24 h; normalized: DMSO 0%, positive control 100%; 3,400 tested, under 10 active;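 active means mean percent activation of the reporter above a cutoff set as the average over tested compounds plus their standard deviation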
hcDAF12 ag: confirmation of H. contortus DAF-12 agonists; shares compounds with hcDAF-12 act; HEK293 hcDAF-12 lit1-tk-luc reporter, luminescence; % of Δ7-dafachronic acid response; activation, % at 6.8 µM; hit rate 61% among 3,400; AID 743032;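 active means mean activation across triplicate tests above the threshold derived from the earlier primary screen, cut at about 5.5% in these data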
hgDAF12 ag: hgDAF-12 agonism, confirmation assay | HEK293 GAL4-hgDAF12 luciferase reporter, agonist mode; percent of butyrate response | activation, % at 6.8 µM | AID 743050 | shares compounds with hgDAF-12 ag | hit rate 80% among 3,300;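 active means mean activation over triplicate wells above the hit cutoff derived from the earlier primary screen, cut at about 11% in these data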
LXRb DAF12 ctr: counter-screen for DAF-12 agonists: agonists of human LXR-beta; 3,300 tested, under 10 active; activation, % at 6.8 µM; AID 743051; HEK293 Gal4-LXR luciferase reporter, 24 h; shares compounds with hgDAF-12 ag;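 active means mean activation of the triplicate above a set limit carried over from the primary screen, none filed active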
Numbers stand for hits; 0 = inactive; ? = inconclusive; - = no result shown. A selection: hits, their analogues and other compounds. The true share with any hit is near 4.1%.

SMILES	hcDAF-12 act	DAX1 inh-1	ssDAF-12 act	DAX1 inh-2	hgDAF-12 ag	PolyA inh	DAX1 conf	SF1 mutant ctr	hgDAF12 ag	LXRb DAF12 ctr	others
O=C(NC1CCCCN(Cc2cccc(Cl)c2)C1=O)c1cccc2nsnc12 (centres undefined)	0	-	0	0	0	-	-	-	-	-
O=C(Nc1ccc(N2CCCCC2)cc1)c1ccc(F)cc1	8.3	0	0	4.6	13	?	12	6.0	20	0	LXR ag=0;hcDAF12 ag=0
O=C(Nc1nccs1)c1ccc(Cl)s1	0	0	0	0	0	0	-	-	-	-
CCOC(=O)[C@@]12CCC3=C1N(CCC3)C(=O)[C@H](CC(=O)NCc1cccs1)C2	0	-	0	0	0	-	-	-	-	-
CC(C#N)(Cc1ccccc1)Nc1ccccc1 (centres undefined)	6.5	0	0	5.0	14	0	0	0	0	0
Cc1ccc2nc(-c3ccccc3N)[nH]c2c1	9.2	0	0	5.1	22.3	0	14.4	5.9	19.5	0	LXR ag=0;hcDAF12 ag=10.0
COc1ccc(NC(=O)c2noc3c2CCCCC3)cc1	5.7	0	0	4.5	20	0	12	5.5	18	0
CC(=O)OCCCN1CCC2(CCCCC2)C1=O	0	-	0	0	0	-	-	-	-	-
CCc1ccc(NC(=O)c2noc3c2CCCCC3)cc1	0	4.8	1.2	5.7	15	0	16	9.0	20	0
Cc1csc(SCC(=O)N(C)CC(=O)Nc2ccc(F)cc2)n1	-	0	-	-	-	0	-	-	-	-
COc1cccc(NC(=O)Nc2ccc3c(c2)nc(C)n3C)c1	5.7	0	0	4.7	20.4	-	12.1	7.8	14.8	0
Cc1ccc(NC(=O)c2ccc3c(=O)n4c(nc3c2)CCCCC4)nc1	0	0	0	0	0	0	-	-	-	-
C/C(=N/NC(=O)c1cnccn1)c1ccncc1	0	0	0	0	0	0	-	-	-	-
Cc1nc2ccccn2c1C(=O)N/N=C/c1ccc2c(c1)OCO2	0	0	0	0	0	0	-	-	-	-
COc1ccc(C(=O)Nc2nc3ccccc3c(=O)[nH]2)cc1	6.9	0	1.1	6.3	19	0	14	8.8	17	0	LXR ag=0;hcDAF12 ag=0
COc1cccc(NC(=O)c2ccc3c(c2)N(C)CCS3)c1	6.2	0	0	8.7	16	0	10	9.3	18	0
O=C(/C=C/c1ccc(Cl)cc1Cl)Nc1cccc(S(=O)(=O)NC2=NCCC2)c1	0	0	0	5.4	18.4	0	9.4	5.0	14.2	0
C=CCn1c(O)c(C2=c3ccccc3=NC2=O)sc1=Nc1ccc(O)cc1	0	0	0	0	0	0	-	-	-	-
CN(C)c1ccc(C=Cc2cnccn2)cc1	0	0	0	6.7	18	-	16	9.8	16	0
Cc1ccc(CSc2nc3c(c(=O)[nH]2)CCC3)cc1	0	0	0	0	0	0	-	-	-	-
O=c1c(-c2ccco2)nc2ccccc2n1C(c1ccccc1)c1nc2ccccc2[nH]1 (centres undefined)	0	-	0	4.7	16	-	0	0	0	0
CN1CCN(c2ccc(-c3cccc(NC(=O)COc4ccc(Cl)cc4)c3)nn2)CC1	0	0	0	7.9	14	0	4.5	0	0	0
NNC(=O)c1cccc(COc2ccc3c(c2)CCC3)c1	0	0	0	4.9	22.0	0	14.8	5.1	21.6	0
O=C(Nc1ccc(N2CCCC2)cc1)c1ccc(Br)o1	9.2	0	0	6.0	16	0	12	6.0	17	0	LXR ag=0;hcDAF12 ag=7.9
O=C(NN=C1CCCCCC1)c1cccs1	8.0	0	0	13	25	0	0	0	0	0	LXR ag=0;hcDAF12 ag=0
SMILES	hcDAF-12 act	DAX1 inh-1	ssDAF-12 act	DAX1 inh-2	hgDAF-12 ag	PolyA inh	DAX1 conf	SF1 mutant ctr	hgDAF12 ag	LXRb DAF12 ctr	others
CC1OC(Nc2ccc(N=Nc3ccccc3)cc2)C(O)C(O)C1O (centres undefined)	0	0	0	0	0	0	-	-	-	-
Cc1ccc(NC(=O)COc2ccccc2C=O)cc1Cl	5.8	0	0	4.5	20.1	0	9.6	5.4	15.4	0
O=C(c1cc(COc2ccc(F)cc2F)on1)N1CCN(C(=O)c2ccco2)CC1	0	0	0	0	0	0	-	-	-	-
CC(=Nc1ccc(Cl)cc1N)c1c(O)cc(C)oc1=O	10	-	1.6	9.8	24	-	0	0	16	0	LXR ag=0;hcDAF12 ag=5.6
CCOc1ccc(/C=N/Nc2ccccn2)cc1	6.0	0	0	5.8	17	0	18	10	19	0
O=C(/C=C\Nc1ccc(Br)cc1)c1cccnc1	8.3	0	0	5.9	18.3	0	16.4	9.3	15.6	0	LXR ag=0;hcDAF12 ag=6.5
c1ccc2oc(-c3csc(N4CCOCC4)n3)cc2c1	9.3	0	0	7.7	18	0	11	3.2	15	0	LXR ag=0;hcDAF12 ag=7.8
CSc1ccc(/C=C/C(=O)Nc2ccccc2)cc1	11	0	0	14	14	-	6.8	4.3	16	0	LXR ag=0;hcDAF12 ag=7.4
O=C(Nc1cccc(Br)c1)c1cc2ccccc2o1	9.1	4.3	0	5.1	26	0	12	7.0	21	0	LXR ag=0;hcDAF12 ag=5.9
c1ccc(-c2ncc3c(ccc4ccccc43)n2)cc1	23	0	3.6	6.3	17	0	12	3.8	17	0
COC(=O)c1sccc1NC(=O)c1ccc2c(c1)OCO2	0	0	0	0	0	0	-	-	-	-
CC(C)CCn1c(COc2ccccc2)nn(CCC#N)c1=S	0	0	0	0	0	0	-	-	-	-
O=C(NC(=S)Nc1ccc(Oc2ccc(Cl)cc2)cc1)c1ccccc1	0	0	0	0	0	0	-	-	-	-
